First the molecules themselves.
T1: UNK ZnF1-3 (human, UniProt Q9C0B0 31-174)
T1 sequence: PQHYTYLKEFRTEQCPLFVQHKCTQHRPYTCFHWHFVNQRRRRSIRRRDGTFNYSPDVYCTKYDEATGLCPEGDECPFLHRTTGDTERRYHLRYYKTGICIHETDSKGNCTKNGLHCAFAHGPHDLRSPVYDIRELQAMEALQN

B1: chr6:74304526:74304527:-_ENSG00000119899_ENST00000355773|hu_hu|motif|central (ssRNA)
RNA: GGGAGUUCUACAGUCCGACGAUCUAAUUAAGCAAAGGUAUCAGGAGGUCUGUUUCAGCUCAUUCCCUUUAGUAUGGCCCGGAAAAAUCAACAGAACUGUCCUACUUCAUGUUGCCCGACUAGCAGGCAGGUAUGUGAACCUAACAACAGAGGAUUGAGCAUCA
B2: 6859137_6859426_438_3pUTR_ENSG00000089693_ENST00000435120|human|control|control (ssRNA)
RNA: GGGAGUUCUACAGUCCGACGAUCGUCUGAAUCCCGAACAGUCCUCCGUGUCUCCCGGAUCCCGCCUGGUGCCGAGCGCAUCUCUGAUGUCUCUUGGUAGACCUUGGGGGCACCAUCACCCGUAUUGGAGUAGGAGAUGACAGUCAACAGAGGAUUGAGCAUCA
B3: chr18:35731670:35731671:+_ENSMUSG00000037236_ENSMUST00000166793|perfect_dup|motif|central (ssRNA)
RNA: GGGAGUUCUACAGUCCGACGAUCUGACCCUGUGAAUCCCUACCGAGAGAUGACUGCUGGAAUGACUUGGACAUUGUAGAACGGUCUCUUGUCUAUUUUAUAGAUCAAAAAAAAAAAAAAAAGUUUUAAAAGAUGGCCAAAAAGCAACAGAGGAUUGAGCAUCA
B4: chr1:39494564:39494565:+_ENSG00000168653_ENST00000372967|hu_hu|hu_hu_hu_mus_True|28_78 (ssRNA)
RNA: GGGAGUUCUACAGUCCGACGAUCAUGCAUUCGCCUCAUCGUUUUGUACCGAAGCAAACACUCUACGAAGUCAUCGAACUCUAUCUUGCACUCCUUUUUCGCCCGGGUAUAACCGAUCCCGUGUGCACACUCUAUCCACUCUUUCAACAGAGGAUUGAGCAUCA
B5: chr7:44244176:44244177:+_ENSG00000106636_ENST00000223369|hu_mus|hu_hu_hu_mus_False|48_48 (ssRNA)
RNA: GGGAGUUCUACAGUCCGACGAUCACUGUCGCUCCGGACGUAGACAUGGCAAAGAUACUCUUGUUCUUUGACAGAAGCUCUGCUGCCUUUCGAUGAGCGUUCCACAAUCAGUUGACUUGUAAAGGUCAUGAAUUCCUGCACACUCAACAGAGGAUUGAGCAUCA
B6: chr2:157388114:157388115:+_ENSMUSG00000067786_ENSMUST00000109526|mus_mus|motif|central (ssRNA)
RNA: GGGAGUUCUACAGUCCGACGAUCUUGGUGGAGGUGGUCCCUGUCUCCAGGAGCUUACAAUCUAGCUGGGGAGACACGGCGGAUGCACACUUAAACCAGUACAAUUAGCGACUACCACAAUAUUGACCACAACUGCUGCGUGAGCAACAGAGGAUUGAGCAUCA
B7: 13689013_13692640_988_3pUTR_ENSMUSG00000022684_ENSMUST00000023365|mouse|control|control (ssRNA)
RNA: GGGAGUUCUACAGUCCGACGAUCCACUCCCAGGGCUCUCACACGCUCCAGCUCCGUGAGGAUGACCCUUCUGUGGCUACUGUUCUCUAUGGUAUAAGGUGCCCUGGAAAACUCUUCUUCUGUCAAAGUUAAAAGCAACCUUCCCAACAGAGGAUUGAGCAUCA
B8: chr2:120842339:120842340:+_ENSMUSG00000023572_ENSMUST00000060455|mus_mus|motif|central (ssRNA)
RNA: GGGAGUUCUACAGUCCGACGAUCCUUAAGGACAGAGGCUGCCUUUCUAUCGAGCAAACACCCUGUCAAAGCUCCACUUCGGAAAGCAGACGUUAAAAAAACUUAAAAAAUAAAUAGGUAAAGCAGACACUGGAUCGUGGGUGUCAACAGAGGAUUGAGCAUCA
B9: 104620154_104620274_4085_CDS_ENSMUSG00000074994_ENSMUST00000117237|mouse|control|control (ssRNA)
RNA: GGGAGUUCUACAGUCCGACGAUCACCUCCACUUUCAAUAUUUUCCUCAUCUGUAAAACCUUCUAUUGCAACUGUGUCCUGUCCUUUUGCCAACUGGUCUGAAGGAAGACUAUCAAGUUCGAUGGCUGUGGGGGAUUCUGUGGACAACAGAGGAUUGAGCAUCA
B10: chr2:120842339:120842340:+_ENSMUSG00000023572_ENSMUST00000060455|mus_mus|FALSE|FALSE (ssRNA)
RNA: B8 RNA with G80U, G81A
B11: chr1:185089287:185089288:-_ENSG00000121486_ENST00000367506|hu_hu|FALSE|FALSE (ssRNA)
RNA: GGGAGUUCUACAGUCCGACGAUCUGACUGGACAUGGCUUUCUGACUGUCCUCCAGUGUAGGUGGGGGUGCUGUACUUUAAAAGGAUAGAUUUAAACUGCAUCAGAGGUGCAUCUGUGCGUACACCCAUUGGGUCAAAAUGAGUCAACAGAGGAUUGAGCAUCA
B12: 158551514_158564203_814_3pUTR_ENSG00000122335_ENST00000367104|human|control|control (ssRNA)
RNA: GGGAGUUCUACAGUCCGACGAUCCACCCUUCUGAGCAGCUAGACUCUGACUGCUUUCACUAAGAGCCAAAGAUGUAAAAUACUGGAUACACUCAUCUAGCUCUGUUUGAGGUAAGGAAGCCAGCAACUGUCUGAGCUCUUCUUCAACAGAGGAUUGAGCAUCA
B13: chr18:35731670:35731671:+_ENSMUSG00000037236_ENSMUST00000166793|perfect_dup|motif|central (ssRNA)
RNA: GGGAGUUCUACAGUCCGACGAUCUGACCCUGUGAGUCCCUACUGAGAGAUGACUGCUGGAAUGACUUGGACAUUGUAGAACGGGCUCUUGUCUAUUUUAUAGAUUAAAAAAAAAAAUUUUUUUAAAGACGGCCAAAAAGAAAGCAACAGAGGAUUGAGCAUCA
B14: chr16:20683585:20683586:+_ENSMUSG00000045983_ENSMUST00000044783|mus_mus|motif|central (ssRNA)
RNA: GGGAGUUCUACAGUCCGACGAUCUAUUGCUUCUGUUAACAUCUUCAACUUGAAUAACUCUCCAAUAAACUUGAUAUUCCCGGAAGAGCGCCGCCUAGCUAUGUCCCGGGCUUCUUCUAGCUCUUCUUUCAGGCGUCCCCGUUCCAACAGAGGAUUGAGCAUCA

14 molecules from paper PMC12136788 can be followed below.

Changes are numbered by the printed parent chain. The full ranking holds about 24,000 sequences; the median of “enrichment r” is about 0.99, and the highest 2% start at about 3.7. What follows is part of a selection rich in the highest values, with near analogues and random picks from the rest.

The target in this test is T1, UNK ZnF1-3. The experiment in a line: nsRBNS (natural sequence RNA bind-n-seq); RBNS binding buffer (assumed for nsRBNS): 25 mM Tris pH 7.5, 150 mM KCl, 3 mM MgCl2, 0.01% Triton X-100, 500 ug/ml BSA, 20 U/ml SUPERase-In, 4 C; UNK is unkempt and MSI1 is Musashi-1; names of the RNAs are library labels; protein concentration not given here; high values mean tight binding.
Turning to B1, the binding signal amounted to 0.917 enrichment R.

B2 returned a binding signal of 0.67 enrichment R.

In turn, B3 came in with a binding signal of 3.64 enrichment R.

B4: the binding signal worked out at 0.645 enrichment R.

Regarding B5, the binding signal worked out at 0.634 enrichment R.

Turning to B6, the binding signal is 1.28 enrichment R.

The molecule B7 had a binding signal of 0.702 enrichment R.

As to B8, the binding signal came out at 3.71 enrichment R.

Consider B9, for which the binding signal was determined as 0.848 enrichment R.

For the molecule B10, the binding signal worked out at 5.28 enrichment R.

Turning to B11, the binding signal came out at 0.951 enrichment R.

Take B12: the binding signal was 0.91 enrichment R.

Molecule B13 yielded a binding signal of 3.64 enrichment R.

Take B14: the binding signal is 0.438 enrichment R.
